Results on 40 molecules are retold here after PubChem BioAssay (Tox21).

Records with an inconclusive call do not appear. Active and inactive are the calls of the source. Calls come from the whole dose curve; as a rule, active = well fitted cell-killing curve with a large enough effect in the repeat runs; inconclusive = weak or mixed curves; inactive = no such curve, though single readings can be large or run the other way.
% is set by controls: 0 for no effect and ±100 for the full control effect; potency is the fitted concentration of half-maximal effect.

The assay can be described thus: qHTS assay to identify small molecule antagonists of the androgen receptor (AR) signaling pathway - cell viability counter screen (AID 743033; note: nearly all actives have a fitted effect of over 45% in size). The settings on record: AR-bla HEK293 viability, CellTiter-Glo luminescence, 16 h; series mostly up to 58.5 µM; activity change, negative = cytotoxicity: at the top concentration. The source says:
National Center for Advancing Translational Sciences [NCATS]
NIH Chemical Genomics Center [NCGC]
U.S. Environmental Protection Agency [EPA]
National Institutes of Environmental Health Sciences [NIEHS]
National Toxicology Program [NTP]
U.S. Food and Drug Administration [FDA]
Androgen receptor (AR), a nuclear hormone receptor, plays a critical role in AR-dependent prostate cancer and other androgen related diseases. Endocrine disrupting chemicals (EDCs) and their interactions with steroid hormone receptors like AR may cause disruption of normal endocrine function as well as interfere with metabolic homeostasis, reproduction, developmental and behavioral functions. To identify the compounds that inhibit AR signaling, GeneBLAzer AR-UAS-bla-GripTite cell line (Invitrogen, Carlsbad, CA, USA) containing a beta-lactamase reporter gene under control of an Upstream Activator Sequence (UAS) stably integrated into HEK293 cells was used to screen the Tox21 10K compound library. The cytotoxicity of the Tox21 compound library against the AR-bla cell line was tested in parallel by measuring the cell viability using CellTiter-Glo assay in the same wells.
Tox21 Assay Protocol Summary:
AR-bla cells were dispensed at 2,000 cells/5 uL of assay medium per well into black wall/clear-bottom 1536-well plates using a Multidrop Combi (ThermoFisher Scientific, Waltham, MA) dispenser. After the assay plates were incubated at a 37C and 5% CO2 for 4 hr, 23 nL of compounds dissolved in DMSO, positive controls or DMSO only was transferred to the assay plate by a Pintool station (Kalypsys, San Diego, CA), followed by addition of 1 uL of agonist (R1881) in culture medium using a Bioraptr Flying Reagent Dispenser (FRD) workstation (Beckman Coulter, Indianapolis, IN, USA). The plates were incubated at a 37C and 5% CO2 for 16 h. After 1 uL of LiveBLAzerTM B/G FRET substrate was added using a Bioraptr FRD, the plates were incubated at room temperature for 2 h and fluorescence intensity was measured by an Envision plate reader (PerkinElmer, Shelton, CT). For cell viability readout that measures cytotoxicity, 4 ul/well of CellTiter-Glo reagent was added into the assay plates using a Bioraptr FRD. After 30 min incubation at room temperature, the luminescence intensity in the plates was measured using a ViewLux (PerkinElmer) plate reader.
For the molecule `COc1ccc2c3c1O[C@H]1[C@H](O)CC[C@H]4[C@@H](C2)N(C)CC[C@@]341`, the “activity change, negative = cytotoxicity” value was 9.47% (inactive).

For `CCOP(=O)(Sc1ccccc1)Sc1ccccc1`, the “activity change, negative = cytotoxicity” value is -10.3% (inactive).

Turning to `S=C=NCCc1ccccc1`, the “activity change, negative = cytotoxicity” value was 0.371% (inactive).

Turning to `CCC(C)Br` (stereo not given), the “activity change, negative = cytotoxicity” value is -0.285% [at 78.9 µM] (inactive).

As for `O.O.O.O=C([O-])[C@H]([O-])[C@@H]([O-])C(=O)[O-].O=C([O-])[C@H]([O-])[C@@H]([O-])C(=O)[O-].[K+].[K+].[Sb+3].[Sb+3]`, the “activity change, negative = cytotoxicity” value was -14.8% [at 78.9 µM] (inactive).

On to `O=C(N[C@H]1N=C(c2ccccc2F)c2cccc3c2N(CC3)C1=O)c1cc2ccccc2[nH]1`, for which the “activity change, negative = cytotoxicity” value is -27.2% (inactive).

`CCC1COC(Cn2cncn2)(c2ccc(Cl)cc2Cl)O1` (stereo not given): the “activity change, negative = cytotoxicity” value is -27.9% (inactive).

Regarding `[F][Sn]([c]1ccccc1)([c]1ccccc1)[c]1ccccc1`, the Potency was 1230 nM (active).

In the case of `C=C(C)C(=O)[O][Sn]([CH2]CCC)([CH2]CCC)[CH2]CCC`, the Potency was 776 nM (active).

`CSC(C)(C)/C=N/O`: the “activity change, negative = cytotoxicity” value was 4.47% (inactive).

For the molecule `COP(=O)(OC)Oc1ccc([N+](=O)[O-])cc1`, the “activity change, negative = cytotoxicity” value was -2.19% (inactive).

On to `CC(O)C(=O)[O][Hg][c]1ccccc1` (stereo not given), for which the Potency is 2450 nM (active).

For the molecule `COc1c2c(cc3c1OCO3)CCN(C)C2`, the “activity change, negative = cytotoxicity” value is 8.15% [at 27 µM] (inactive).

Regarding `CC(C)C(Br)C(=O)NC(N)=O` (stereo not given), the “activity change, negative = cytotoxicity” value was 6.87% (inactive).

As for `C=CC(=C)C`, the “activity change, negative = cytotoxicity” value is -9.77% (inactive).

Turning to `CCCCN(CCCC)C(=S)[S-].CCCCN(CCCC)C(=S)[S-].[Ni+2]`, the “activity change, negative = cytotoxicity” value was -0.517% (inactive).

Take `CCN1CCC2(CC1)COc1cc3c(cc12)N(C(=O)c1ccc(-c2ccc(-c4nnc(C)o4)cc2C)cc1)CC3`: the Potency was 6380 nM (active).

In the case of `CCC(C)c1cccc(C(C)CC)c1O` (stereo not given), the “activity change, negative = cytotoxicity” value is -26.6% (inactive).

On to `CCCCc1ccccc1`, for which the “activity change, negative = cytotoxicity” value was 4.55% (inactive).

`ClCBr`: the “activity change, negative = cytotoxicity” value is 5.47% [at 78.9 µM] (inactive).

For `COP(=S)(OC)Oc1ccc([N+](=O)[O-])c(C)c1`, the “activity change, negative = cytotoxicity” value is -2.43% (inactive).

`Oc1ccc2[nH]cc(CCCCN3CC=C(c4ccccc4)CC3)c2c1`: the “activity change, negative = cytotoxicity” value was -28.9% (inactive).

As for `COc1ccc2c(c1OC)C(=O)O[C@@H]2[C@H]1c2cc3c(cc2CCN1C)OCO3`, the “activity change, negative = cytotoxicity” value was -5.88% (inactive).

Take `CC[C@H](C)[C@H]1O[C@]2(C=C[C@@H]1C)C[C@@H]1C[C@@H](C/C=C(\C)[C@@H](O[C@H]3C[C@H](OC)[C@@H](O[C@H]4C[C@H](OC)[C@@H](NC)[C@H](C)O4)[C@H](C)O3)[C@@H](C)/C=C/C=C3\CO[C@@H]4[C@H](O)C(C)=C[C@@H](C(=O)O1)[C@]34O)O2`: the Potency is 2190 nM (active).

Regarding `Clc1ccc(C(c2ccc(Cl)cc2)C(Cl)Cl)cc1`, the “activity change, negative = cytotoxicity” value was -9.5% (inactive).

Consider `CCOP(=O)(OCC)Oc1nc(Cl)c(Cl)cc1Cl`, for which the “activity change, negative = cytotoxicity” value is -17.3% (inactive).

Take `CN=C=O`: the “activity change, negative = cytotoxicity” value is 0.508% [at 78.9 µM] (inactive).

As to `c1ccc2nc(N3CCNCC3)ccc2c1`, the “activity change, negative = cytotoxicity” value was 2.16% (inactive).

For `O=[N+]([O-])c1cc(C(F)(F)F)c(Cl)c([N+](=O)[O-])c1Nc1ncc(C(F)(F)F)cc1Cl`, the Potency was 275 nM (active).

For the molecule `Nc1nc(N)nc(Cl)n1`, the “activity change, negative = cytotoxicity” value is 1.28% (inactive).

As to `ClC(Cl)C(Cl)(Cl)Cl`, the “activity change, negative = cytotoxicity” value was -12% (inactive).

In the case of `CCCCN(CCCC)C(=S)S`, the “activity change, negative = cytotoxicity” value is 1.13% (inactive).

Take `CCC(C)Nc1c([N+](=O)[O-])cc(C(C)(C)C)cc1[N+](=O)[O-]` (stereo not given): the “activity change, negative = cytotoxicity” value was 7.98% (inactive).

In the case of `CC(C)C(Nc1ccc(C(F)(F)F)cc1Cl)C(=O)OC(C#N)c1cccc(Oc2ccccc2)c1` (stereo not given), the “activity change, negative = cytotoxicity” value was 0.209% [at 78.9 µM] (inactive).

With `CNC(=O)/C=C(\C)OP(=O)(OC)OC`, the “activity change, negative = cytotoxicity” value was 2.32% (inactive).

`Cc1c([N+](=O)[O-])cc2c(c1[N+](=O)[O-])C(C)(C)CC2(C)C`: the “activity change, negative = cytotoxicity” value is -7.84% (inactive).

Regarding `CC1CN1` (stereo not given), the “activity change, negative = cytotoxicity” value is 4.11% (inactive).

Take `Cc1ccccc1OP(=O)(Oc1ccccc1C)Oc1ccccc1C`: the “activity change, negative = cytotoxicity” value is -11.8% [at 78.9 µM] (inactive).

With `Cc1c([N+](=O)[O-])c(C)c([N+](=O)[O-])c(C(C)(C)C)c1[N+](=O)[O-]`, the “activity change, negative = cytotoxicity” value was 0.695% (inactive).

With `CN(C)CCc1c[nH]c2ccccc12`, the “activity change, negative = cytotoxicity” value was 1.62% [at 78.9 µM] (inactive).
